# Screens: PubChem BioAssay, National Center for Advancing Translational Sciences (NCATS)
# The list is not random: actives were taken first. Their share in the collection is about 10%.
# BAZ2B block: BAZ2B (human) inhibition; actives 4.4% (n = 360,000); Q9UIF8; Potency, µM (series often up to 114 µM), without a hit: at the highest dose activity change, negative = inhibition, usual class: inhibitors; AlphaScreen BAZ2B-H3K14Ac peptide displacement; note: potency is the fitted concentration of half-maximal effect; % is set by controls: 0 for no effect and ±100 for the full control effect; nearly all actives have a fitted effect of over 60% in size
#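 BAZ2B 50 nM plus b-H3(5-23)K14Ac 50 nM, PBS pH 7.4/0.01% Tween-20, 30 min RT; compound added (max 110 uM), 30 min RT; streptavidin donor/Ni-chelate acceptor beads 10 ug/mL final, 20 min dark; AlphaScreen read.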
# G9a block: inhibitors of human histone lysine methyltransferase G9a; Q96KQ7; G9a H3K9 monomethylation, AlphaScreen, 2 h; Potency, µM (series often up to 102 µM), without a hit: at the top dose activity, negative = inhibition, actives largely listed as inhibitors; actives 8.8% (n = 350,000); AID 504332; note: potency is the fitted concentration of half-maximal effect; % is set by controls: 0 for no effect and ±100 for the full control effect; nearly all actives have a fitted effect of over 75% in size
#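 Quantitative HTS format: methyltransferase activity on a biotin-tagged H3K9 peptide is measured by AlphaScreen, using a rabbit anti-monomethyl-H3K9 antibody with streptavidin donor and anti-IgG acceptor beads. Final levels are 20 nM enzyme, 500 nM peptide, 20 uM SAM; 2 h RT.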
# JMJD2A Tudor inh: JMJD2A Tudor domain (human) inhibition; O75164; AlphaScreen JMJD2A-Tudor / H3K4me3 peptide binding; Potency, µM (top dose mostly 114 µM), for inactives: at the top dose activity change, negative = inhibition, usual class: inhibitors; actives 4.4% (n = 390,000); note: potency is the fitted concentration of half-maximal effect; % is set by controls: 0 for no effect and ±100 for the full control effect; nearly all actives have a fitted effect of over 50% in size
# Six1-Eya2 blk: inhibitors of human Six1/Eya2 interaction; activity change, % (concentration not given with the values); actives 0.56% (n = 360,000); Q15475+O00167; AlphaScreen GST-Six1/His-Eya2 binding, biochemical; active compounds read low; AID 651725; in the data active = activity change below about -65%; inconclusive = mostly about -30% to -63%; note: % is set by controls: 0 for no effect and ±100 for the full control effect
#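 Six1/Eya2 binding was read as AlphaScreen signal after compounds were pinned into GST-Six1 plus His-tagged Eya2 (5X stock 250/500 nM) in pH 8.0 Tris/NaCl/TCEP buffer, beads added, then incubated 1 h, 37 C, dark.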
# CtBP-E1A blk: CtBP/E1A binding inhibition; AlphaScreen GST-E1A/His-CtBP binding, 1536-well; active compounds read low; AID 651724; activity change, % (concentration not given with the values); actives 0.49% (n = 340,000); in the data active = activity change below about -65%; inconclusive = mostly about -30% to -63%; note: % is set by controls: 0 for no effect and ±100 for the full control effect
#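 Steps: dispense buffer (Tris pH 8.0, NaCl 300 mM, TCEP 1 mM, BSA, Tween 20); add 5X protein mix (GST-E1A, His-CtBP, 125 nM each); pin 23 nL compound; 2 h at 37 °C, dark; add 5X beads (50 ug/mL); 1 h; read.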
# HP1b chromo inh: HP1-beta chromodomain-methylated histone interaction inhibition | AlphaScreen HP1-beta / biotin-H3K9me3 peptide binding | Potency, µM (series often up to 114 µM), for inactives: top-dose activity change, negative = inhibition, most hits filed as inhibitors | actives 0.56% (n = 390,000); note: potency is the fitted concentration of half-maximal effect; nearly all actives have a fitted effect of over 70% in size
#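 HP1-beta protein (50 nM final) preincubated 30 min at room temperature with biotinylated H3(1-18)K9me3 peptide (50 nM) in PBS pH 7.4, 0.01% Tween-20, then compound added for 30 min. AlphaScreen streptavidin donor/nickel chelate acceptor beads (10 ug/mL final), 30 min dark, luminescence read.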
# * hit, by the source's call; ? = inconclusive; . = no result shown; ! = a repeat was not active; [ ] = another dose, or the depositor's remark. Unless noted, calls come from the whole dose curve; as a rule, active = well fitted inhibition curve with a large enough effect; inconclusive = small, poorly fitted or top-dose-only effect; inactive = no such curve, though single readings can be large or run the other way.
SMILES,BAZ2B block,G9a block,JMJD2A Tudor inh,Six1-Eya2 blk,CtBP-E1A blk,HP1b chromo inh
Cc1cc(=O)n2nc(N3CCC(C(=O)NCCCOC(C)C)CC3)sc2n1,0%,17%[59 µM],1%,.,.,26%
COc1cc([N+](=O)[O-])cc(/C=N/NC(=O)c2cc(C)nc3ccccc23)c1O,20µM*,-6%,22µM*,-93*,-83*,28%
CC1CCN(CCCNC(=O)CN2C(=O)CSc3ccc(S(=O)(=O)N4CCC(C)CC4)cc32)CC1,-7%,4%[59 µM],56µM*!,0,.,?
O=C(COC(=O)c1ccc(NS(=O)(=O)c2cccs2)cc1)NCC1CCCO1 (stereo unspecified),1%,2%,-10%,-3,-3,32%
Cc1ccc(NC(=O)CN2CCCC2)cc1,4%,.,-12%,2,-8,22%
COCc1cc(C)nc2sc(C(=O)Nc3cc(C)ccc3F)c(N)c12,0%,13%[59 µM],11%,.,.,70%
O=C(Nc1ccc(N2CCCCC2)cc1)c1cncc(Br)c1,?,79µM*,-23%,-13,-13,5%
Cc1nn(-c2ccccc2)c(N)c1-c1ccccc1,-14%,1%,-16%,-1,0,32%
COc1cccc(C2/C(=C(\O)c3ccc4c(c3)OCCO4)C(=O)C(=O)N2Cc2cccnc2)c1 (stereo unspecified),-36%,56µM*,-14%,6,2,43%
CC1CCN(C(=O)CN2C(=O)NC3(CCCc4ccccc43)C2=O)CC1 (stereo unspecified),19%,?,-4%,6,-2,32%
Cc1cc[n+](CC(=O)c2ccc(NC(=O)c3ccccc3)cc2)cc1,4%,?,-12%,-1,-1,25%
COc1ccc(-n2c(C)cc(/C=C3\SC(=S)N(Cc4ccco4)C3=O)c2C)cc1,?,25µM*,?,0,-23,-5%
O=Cc1ccc(-c2ccc([N+](=O)[O-])cc2Cl)o1,?,35µM*,?,-17,-4,-15%
COC(=O)c1cc(OC)c(OC)cc1NC(=O)c1ccc2c(c1)CCN2S(C)(=O)=O,-5%,1%[59 µM],-16%,.,.,25%
CC(/C=N/N1CCN(c2ccc(C)cc2)CC1)=C\c1ccccc1,-10%,2%[59 µM],-25%,-3,-2,1%
COc1ccc(/C(O)=C/C(=O)C(=O)Nc2c(C)n(C)n(-c3ccccc3)c2=O)cc1,?,?,22µM*,-19,-14,9%
Nn1c(-c2ccccc2)nc2cc(Cl)ccc2c1=O,4%,45µM*,-23%,5,2,46%
Cc1cc(C)c(OCCOCCN(C)C)c(Br)c1,?,10µM*,25µM*,5,1,?
Cc1cc2c(s1)c1cnn(Cc3c(C)cc(F)cc3C)c(=O)c1n2C,.,.,-16%,.,.,.
COc1ccc(CNC(=O)CCNC(=O)N2CCn3c2nc2ccccc23)cc1,-17%[57.1 µM],45µM*,40µM*,3,8,34%
Cc1cc(C)c(CSc2nnc(C)n3c2cc2occc23)c(C)c1,40µM*,?,?,.,.,?
O=S1(=O)[C@H]2C[C@H](CO)O[C@@]2(CO)CN1Cc1ccc(-c2ccc(F)cc2)cc1,.,.,-15%,4,3,62%
Cc1cccc(C(=O)NN2S(=O)(=O)c3ccccc3S2(=O)=O)c1,.,7.1µM*,-2%,0,7,91%
COc1ccc(N2CCN(CC(=O)c3ccc(O)c(C)c3O)CC2)cc1,?,40µM*,?,-9,.,-6%[57 µM]
COc1ccc(Cl)cc1NC(=S)N1CCN(c2ccccn2)CC1,4%,?,-10%,-7,-3,15%
CCCN1CCCc2cc(CN(CCCN3CCOCC3)C(=O)Nc3ccc(OCC)cc3)ccc21,40µM*,13µM*,28µM*,?,-9,?
CC(CCc1ccccc1)NC(=O)C1CCCN(c2nnc(-n3cccc3)s2)C1 (stereo unspecified),12%,9%[59 µM],-35%,-12,-3,21%
